According to PubChem BioAssay (NCI):
Compounds without any hit were thinned out: in the full panel of roughly 83,000, 20% have a hit.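 Growth was measured after 48 h exposure to one concentration of compound in 96-well plates. Values under 10 count as active.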 Unmarked numbers belong to inactive results. The source made the active and inactive calls.

Tested on: U251 CNS
Assay: NCI-60 one-dose screen, 48 h (100 = growth as untreated, 0 = no growth, -100 = all killed)
Conditions: 10 µM unless noted

SMILES | growth
CC(=O)N/C(=C1/OC(C(O)C(O)C(O)CO)CN1C)[P+](c1ccccc1)(c1ccccc1)c1ccccc1 (centres undefined) | 98%
COc1ccc(/C=C/C(=O)c2ccc(Nc3nc(Nc4ccc(F)cc4)nc(Nc4ccc(Cl)cc4)n3)cc2)cc1 | 111%
COc1ccc(C2=NN(C(=O)c3cc(OC)c(OC)c(OC)c3)C(c3ccc(N(C)C)cc3)C2)cc1 (centres undefined) | 15.6%
O=C1NC(=C(Cl)Cl)/C(=N/S(=O)(=O)NCCc2c[nH]c3ccccc23)N1 | 33.8%
COc1ccc(C/C(C)=C(\c2ccc(O)cc2)c2ccc(OCCN3CCCC3)cc2)cc1 | 106%
CCOC(=O)NN1CC(O)=C(c2nc(-c3ccc(Br)cc3)cs2)C1=N | 113%
COC(=O)/C(CCC=C(C)C)=C1\[C@@H](OC(C)=O)C[C@@]2(C)[C@H]1CC(=O)[C@H]1[C@@]3(C)CCC(N4CCCC4)[C@@H](C)[C@@H]3CC[C@@]12C (some centres undefined) | 101%
Nc1c(C(=O)Nc2ccccn2)sc2nc3c(cc12)C(O)CCC3 (centres undefined) | 19%
COc1ccc2nc3cc(Cl)ccc3c(NCCN)c2c1 | -81.4% (active)
Cc1cc2nc3c4ccccc4n(CCN(C)C)c3nc2cc1C | 15.7%
Cc1ccc(C)n1/C=C/n1c(C)ccc1C | 109%
Cc1c2ccccc2nc2c1ccc1cccnc12 | 84.7%
CN1CCN(Cc2ccc(NC(=O)c3cncc(C#Cc4cncc5ncccc45)c3)cc2C(F)(F)F)CC1 | 38.8%
CCNC(=O)Oc1ccc(/C(=C(/C)Cc2ccc(OC)cc2)c2ccc(OCCN3CCCCCC3)cc2)cc1 | 45.1%
NC(CSC(c1ccccc1)(c1ccccc1)c1ccc2c(c1)OCO2)C(=O)O (centres undefined) | -7.2% (active)
Cn1ccnc1C(=O)/C=C/c1ccc(C(=O)Nc2ccc(F)cc2)cc1 | 1.92% (active)
C=CCn1c(SCC(=O)Nc2ccc(C(=O)/C=C/c3ccc(OC)cc3)cc2)nnc1-c1ccccc1 | 98.1%
COc1ccccc1NC(=O)c1ccc(/C=C/C(=O)c2nccn2C)cc1 | -74.6% (active)
CCC/C(=N\NC(N)=O)C(OC)OC | 92.3%
O=C1c2cccnc2C(=O)c2c1c(C(=O)OCCCN1CCCCC1)c1ccccn21 | -31% (active)

SMILES | growth
O=C1CC2C=CCN2C=C1NC(=O)C1CCCCC1 (centres undefined) | 97.9%
O=C(Nc1ccccc1)c1sc(-c2ccccc2)cc1O | 98.5%
O=C1/C(=C/c2cccc([N+](=O)[O-])c2)COc2ccc(O)cc21 | 2.17% (active)
COc1cc2c3c(c1O)-c1ccccc1[C@@H]1OC(=O)N(CC2)[C@H]31 | 94.8%
COC(c1ccc2ccccc2c1)C(C)C(F)F (centres undefined) | 102%
Nc1ncnc2c1c(-c1ccc(Oc3ccccc3)cc1)nn2CC1SSCC1O (centres undefined) | 39.7%
C/C(=C(\c1ccc(OCCN2CCCCCC2)cc1)c1ccc(OC(=O)Cc2ccccc2)cc1)c1ccc(Cl)cc1 | 8.22% (active)
Cc1cc2oc(=O)cc(CP(=O)(O)O)c2cc1O | 98.5%
CCOC(=O)n1cc(-c2nonc2-c2cn(C)c3ccccc23)c2ccccc21 | 26.7%
Cc1cc(C)cc(Nc2ccc([N+](=O)[O-])c(NCCN3CCOCC3)n2)c1 | 20.8%
COc1ccccc1-n1c(-c2cc(O)ccc2C)cn2c3c(=O)[nH]c(=O)n(C)c3nc12 | 83.8%
O=c1oc2c(cnc3ccccc32)cc1-c1cccs1 | 99.4%
CCCCCCCCCCCCCCCCCCOc1ccccc1CC(=O)OCC[N+]1(C)CCOCC1 | 30.1%
COc1cc(C#Cc2ccc(=O)oc2C#Cc2ccccc2)cc(OC)c1OC | 83.8%
CCC(C)Nc1ccc(NC(C)CC)cc1 (centres undefined) | 87.9%
C#CCn1cnc2c(Nc3cccc(NC(=O)CCl)c3)ncnc21 | 19.1%
CC[C@H](CC[C@@H](C)[C@H]1CC[C@H]2[C@@H]3CC[C@@H]4CC(=O)/C(=C\c5ccncc5)C[C@]4(C)[C@H]3CC[C@]12C)C(C)C | 96.3%
COc1ccc2nc3ccccc3c(NCc3ccc(F)cc3)c2c1 | 22.1%
COc1ccc(Cl)cc1Nc1nc(C(F)(F)F)ccc1C(=O)N/N=C/c1ccccc1Cl | -25.8% (active)
